Source: PubChem BioAssay
Granule exo inh: lytic granule exocytosis inhibition; TALL-104 LAMP-1 surface exposure, flow cytometry; cells stimulated with thapsigargin and PMA; inhibition, % at 10 µM; actives 0.66% (n = 360,000);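 active means inhibition above about 55%, limit read from the data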
Beta2AR agonist: activates human beta-2 adrenergic receptor causing internalization | P07550 | Am2.2-beta2AR cells, FAP receptor internalization, flow cytometry | response, % (no concentration beside the values) | actives 0.43% (n = 340,000) | AID 504454;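 active means response above a set limit, near 3 SD of response in nonfluorescent compounds, cut at about 42% in these data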
Target sequence (P07550 whole entry, looked up): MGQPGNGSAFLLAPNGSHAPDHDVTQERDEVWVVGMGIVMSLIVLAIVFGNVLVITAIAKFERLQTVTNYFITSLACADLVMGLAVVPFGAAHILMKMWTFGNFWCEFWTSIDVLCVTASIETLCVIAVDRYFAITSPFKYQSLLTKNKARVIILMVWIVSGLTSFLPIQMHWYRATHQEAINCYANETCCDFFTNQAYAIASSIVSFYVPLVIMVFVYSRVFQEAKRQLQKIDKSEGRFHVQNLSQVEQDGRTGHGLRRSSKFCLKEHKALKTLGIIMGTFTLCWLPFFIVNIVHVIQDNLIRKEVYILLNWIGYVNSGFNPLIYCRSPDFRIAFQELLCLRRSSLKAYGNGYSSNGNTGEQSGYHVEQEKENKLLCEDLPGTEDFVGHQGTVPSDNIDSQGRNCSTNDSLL
NTR1 ag: agonists of human neurotensin receptor NTR1 | P30989 | NTR1-U2OS beta-arrestin-GFP spot imaging, agonist mode | activation, % at 20 µM | actives 0.17% (n = 330,000);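 active means activation at or above 40% of the spot to cytoplasm intensity ratio, with at least 20 cells analyzed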;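 further: 0% = DMSO without peptide and 100% = 100 nM NTR1 peptide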
HTR2A ag: mouse HTR2A agonism via beta-arrestin recruitment | P35363 | CHO-K1 mHTR2A beta-arrestin complementation, luminescence; percent of 30 µM serotonin response | activation, % at 7.6 µM | actives 0.66% (n = 360,000) | AID 624169;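 active means activation above a run cutoff, the mean activation of all tested compounds plus 3 SD, cut at about 14% in these data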;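 further: 0% = plate median of compound wells and 100% = 30 µM serotonin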
ABHD5-PLIN5 inh: inhibitors of human ABHD5-perilipin-5 interaction | Split G. princeps luciferase complementation, luminescence, 4 h | AID 602281 | inhibition, % at 4 µM | actives 0.78% (n = 360,000) | Q00G26+Q8WTS1;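 active means inhibition above the mean inhibition across every tested compound plus 3 SD, cut at about 22% in these data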;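 further: 0% = DMSO only wells and the 100% control is not disclosed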
Beta2AR ag CP1: human beta-2 adrenergic receptor agonism, cherry pick. shares compounds with Beta2AR agonist. Am2.2-beta2AR cells, FAP surface receptor, flow cytometry; hits give low values. percent response (surface receptor), % at 10 µM. actives 25% (n = 1,100). AID 540358;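 active means surface receptor percent response at or below 58%, roughly 3 SD from nonfluorescent compounds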
FAP fluor counter: counter-screen for beta-2AR agonists: fluorescence in Am2.2 cells; calls only at 10 µM; shares compounds with Beta2AR agonist; 1,100 tested, under 10 active; FAP fluorogen flow cytometry, fluorescence counterscreen; hits give low values;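 active means percent response below a set limit in fluorescence channel 1 and below 50% in channel 8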
* = called active by the depositor; i = inactive; ? = inconclusive; · = not tested or not shown; ! = not confirmed by another sample. The list is not random: actives were taken first. Their share in the collection is about 2.3%.

SMILES | Granule exo inh | Beta2AR agonist | NTR1 ag | HTR2A ag | ABHD5-PLIN5 inh | Beta2AR ag CP1 | FAP fluor counter
CC(C)(C)c1ccc(-c2nc(NCc3cccnc3)c3ccccc3n2)cc1 | 4 | 3 | 23 | -4 | -9 | · | ·
C/C(=C/c1ccccc1)C(=O)N1CCC(C)CC1 | 7 | 4 | -1 | -2 | -2 | · | ·
COCCN(C(=O)C1CC(=O)N(Cc2ccc(C)cc2)C1)c1c(N)n(CC(C)C)c(=O)[nH]c1=O (stereo not drawn) | 3 | -3 | 1 | 4 | 15 | · | ·
CCCc1ccc(OCc2nc(-c3ccc(NC(=O)c4ccco4)cc3)no2)cc1 | 0 | 27 | 0 | -1 | -3 | 42* | i
CCCCn1c(NC(=O)CC)c(C#N)c2nc3ccccc3nc21 | 5 | -12 | 2 | 0 | 7 | · | ·
COc1ccccc1N1CCN(C(=O)CSc2ncccc2-c2nc3ccccc3[nH]2)CC1 | -1 | 1 | 1 | -2 | -3 | · | ·
C[n+]1ccccc1/C=C1\Sc2ccccc2N1CCO | 1 | -7 | 0 | 0 | 9 | · | ·
CC1CCCN(C(C(=O)Nc2ccc3c(c2)OCO3)c2ccccc2)C1 (stereo not drawn) | -4 | 26 | -1 | 1 | 4 | 86 | i
COCCOC(=O)c1c(C)n(C)c2ccc(OC(=O)C3CC3)cc12 | -2 | 4 | 1 | 4 | 0 | · | ·
O=C(Nc1ccc(CN2CCOCC2)cc1)c1ccc(Cl)cc1 | 4 | 1 | 2 | -4 | 6 | · | ·
Cc1cc(Cl)c2oc(C(=O)N3CCN(c4ccncc4)CC3)c(C)c2c1 | 24 | 65* | 4 | -8 | 16 | 65 | i
Cc1ccc(Sc2ncccc2COC(=O)Nc2c(C)cccc2C)cc1 | ? | 63* | 3 | 5 | -4 | 118 | i
COc1ccc(Cl)c2sc(N(CCN(C)C)C(=O)c3ccc4c(c3)OCCO4)nc12 | 19 | 44* | 2 | 6 | 8 | 128 | i
Cc1ccccc1NC1=CC(=O)CC(C)(C)C1 | 5 | 12 | 0 | 3 | 1 | · | ·
CC(=O)Nc1ccc(S(=O)(=O)N(Cc2ccco2)Cc2cc3ccccc3[nH]c2=O)cc1 | 2 | 106* | 0 | 6 | 11 | 23* | i
CC(=O)c1ccc(OCc2cc(C(=O)N(C)CCOc3ccc(C)cc3)no2)cc1 | -2 | 86* | 3 | -7 | 0 | 20* | i
O=C1C=C(NC2CCCC2)CC(c2ccccc2)C1 (stereo not drawn) | -1 | 2 | 0 | 1 | -4 | 117 | i
NS(=O)(=O)c1cccc(NC(=O)c2cccc(N3C(=O)c4ccccc4C3=O)c2)c1 | 5 | -7 | 4 | -4 | -5 | 108 | i
Cc1ccc(S(=O)(=O)N2CCC(C(N)=O)CC2)cc1[N+](=O)[O-] | 12 | 0 | 0 | 4 | 0 | · | ·
Cc1cccc(OCc2nnc(-c3ccc(F)cc3)o2)c1 | 6 | 7 | 0 | 1 | -11 | 97 | i
CC(C)CC(NC(=O)C(NC(=O)C1CCC(=O)N1C(=O)OCc1ccccc1)C(C)C)C(=O)N1CCCC1C(N)=O (stereo not drawn) | 18 | -3 | 2 | 8 | -7 | · | ·
C#CCOCCOCCOCCNc1nc(N2CCN(C(=O)[C@H](Cc3ccc(O)cc3)n3cc(CCO)nn3)CC2)nc(N2CCN(C(=O)[C@H](Cc3ccc(O)cc3)n3cc(CCO)nn3)CC2)n1 | · | · | 0 | · | · | · | ·
O=C(CSCc1cccc(Br)c1)N=Nc1c(O)[nH]c2ccccc12 | 5 | 8 | 5 | 0 | -2 | · | ·
CC(NC(=O)C(C)N1CCN(S(=O)(=O)c2ccccc2)CC1)c1ccccc1 (stereo not drawn) | 2 | -2 | -2 | 3 | -1 | · | ·
O=C(COc1ccccc1F)N1c2ccccc2CCc2ccccc21 | -1 | 63* | 0 | -3 | 1 | 15* | i
SMILES | Granule exo inh | Beta2AR agonist | NTR1 ag | HTR2A ag | ABHD5-PLIN5 inh | Beta2AR ag CP1 | FAP fluor counter
COC(=O)[C@@H](NC(=O)c1cc(COc2cncc(Cl)c2)on1)c1ccccc1 | 5 | 2 | 0 | -2 | -3 | 97 | i
COc1ccc(C(=O)CCC(=O)Nc2ccc(N3CCCCC3)cc2)cc1OC | -13 | 72* | 1 | 7 | 4 | 98 | i
CC1CCCN(C(=O)C(C)Sc2nc(-c3ccccc3)cc(C(F)(F)F)n2)C1 (stereo not drawn) | -1 | 15 | 6 | -3 | -9 | 67 | i
CC(C)N1C(=O)/C(=C\c2nc3ccccc3c(=O)[nH]2)c2ccccc21 | 98* | 16 | · | 0 | 18 | · | ·
O=C(CCn1c(=O)[nH]c2ccsc2c1=O)N1CCc2ccccc2C1 | 0 | -28 | -2 | 8 | 3 | 150 | i
CC(Sc1nc(-c2ccccc2)cc(C(F)(F)F)n1)C(=O)N1CCCCC1 (stereo not drawn) | 6 | 99* | 0 | -7 | 9 | 11* | i
Cc1nc(SCc2nc3c([N+](=O)[O-])cccc3[nH]2)c2oc3ccccc3c2n1 | 6 | 52* | 28 | 3 | 1 | 124 | i
O=C(Nc1ccc(S(=O)(=O)N2CCCCC2c2cccnc2)cc1)c1c(F)cccc1F (stereo not drawn) | -1 | 87* | -1 | -3 | -2 | 49* | i
c1cncc(CNc2nc(-c3cccnc3)nc3ccccc23)c1 | 1 | -14 | 2 | -9 | 4 | 166 | i
CN(CC(=O)N1CCN(c2ccccn2)CC1)S(=O)(=O)c1ccc(Br)cc1 | 2 | 107* | -1 | 2 | 3 | 27* | i
C#CCOCCOCCOCCNc1nc(N2CCN(C(=O)CCCCCCCCCCNC(=O)[C@H](CO)n3cc(CCCSC)nn3)CC2)nc(N2CCN(C(=O)CCCCCCCCCCNC(=O)[C@@H]([C@H](C)O)n3cc(C)nn3)CC2)n1 | · | · | 2 | · | · | · | ·
NS(=O)(=O)c1ccc(CNc2nc(-c3cccnc3)nc3ccccc23)cc1 | -3 | 12 | 1 | -4 | 1 | 141 | i
COc1cccc(CNC(=O)C(C)n2ccc3cc(S(=O)(=O)N4CCCCCC4)ccc32)c1 (stereo not drawn) | 2 | 47* | -1 | 6 | 6 | 112 | i
CC(NC(=O)C1CCCN1S(=O)(=O)c1cccc2cccnc12)c1ccccc1 (stereo not drawn) | 1 | 56* | 2 | -3 | 8 | 106 | i
CN(C(=O)c1ccc(NC(=O)Cc2cccc(NC(=O)C3CCN(C(=O)C4CCCC4)CC3)c2)cc1)C1CCCC1 | -6 | 47* | -1 | -1 | 7 | 82 | i
COc1ccc(-c2nnc(COc3ccc(Br)cc3C)o2)cc1 | -4 | -4 | 3 | -3 | 1 | 107 | i
CN1CCc2c(sc3nc(SCC(=O)N4CCCCC4)n(-c4ccccc4)c(=O)c23)C1 | -14 | 61* | 2 | 10 | 5 | · | i
COc1cc(NC(=O)c2ccc(N)nc2)cc(C(=O)Nc2cccc(C(F)(F)F)c2)c1 | -11 | 43* | -3 | -1 | -3 | 67 | i
CC(=O)Nc1ccc(S(=O)(=O)N2CCCCC2c2cccnc2)cc1 (stereo not drawn) | 2 | -8 | 0 | 1 | -9 | 21* | i
Cc1ccc(S(=O)(=O)c2ccc([N+](=O)[O-])o2)cc1 | 50 | 86* | · | -10 | 85* | 16* | i
